Measured values: PubChem BioAssay (EPA / NIEHS)
Where “and” joins values, the source holds several entries; their conditions need not be identical. Equal values may be shown once. Some compounds were tested as several samples or in several runs, with calls that do not always agree. Calls of active or inactive are those of the source. The calls were made as follows: active = hit-call score of the fitted dose curve at least 0.9, where 1 is the maximum; inactive = score below 0.9.

How the values were obtained:
Settings in all cases: mRNA level, 48 h; actives raise or lower the signal
[1] = read-out: matrix metalloproteinase-3 (MMP3), MMP3 (gene 4314); test: LTEA_HepaRG_MMP3: Life Technologies and Expression Analysis (LTEA) Assay for matrix metalloproteinase-3 (MMP3) using HepaRG (AID 2283519)
Outline: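 Differentiated human HepaRG cells, plated 48 h on collagen I, were exposed in duplicate for 48 h in serum-free induction medium to eight half-log concentrations up to 100 uM in 0.5% DMSO. MMP3 mRNA was quantified by TaqMan qRT-PCR, normalised to ACTB, GAPDH and POLR2A.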

[2] = read-out: Paternally Expressed 10 (PEG10), PEG10 (gene 23089); test: LTEA_HepaRG_PEG10: Life Technologies and Expression Analysis (LTEA) Assay for Paternally Expressed 10 (PEG10) using HepaRG (AID 2283520)
Outline: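 HepaRG, 48 h post-plating → serum-free induction medium → 48 h chemical exposure (duplicate, 8-pt, max 100 uM, half-log, 0.5% DMSO) → lysis in RLT → TaqMan qRT-PCR for PEG10, ACTB/GAPDH/POLR2A normalisation.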

[3] = read-out: Nuclear factor NF-kappa-B p105 subunit (Homo sapiens) (UniProt P19838); test: LTEA_HepaRG_NFKB1: Life Technologies and Expression Analysis (LTEA) Assay for Nuclear Factor Kappa B Subunit 1 (NFKB1) using HepaRG (AID 2283521);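 also: TaqMan qRT-PCR transcript normalised to ACTB GAPDH and POLR2A housekeeping genes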
Outline: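 Differentiated human HepaRG cells in serum-free induction medium with 0.5% DMSO were exposed for 48 h to eight half-log concentrations, top 100 uM, in duplicate. NFKB1 mRNA measured by Fluidigm TaqMan qRT-PCR, normalised to ACTB, GAPDH and POLR2A; bidirectional fit versus DMSO.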

[4] = read-out: Protein phosphatase 2A (PPP2R4), PTPA (gene 5524); test: LTEA_HepaRG_PPP2R4: Life Technologies and Expression Analysis (LTEA) Assay for Protein phosphatase 2A (PPP2R4) using HepaRG (AID 2283522)
Outline: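 Readout is PPP2R4 transcript level by microfluidic qRT-PCR after 48 h chemical treatment of human HepaRG liver cells. Concentrations spanned 100 uM downward in half-log steps; gain or loss of signal was fitted relative to DMSO.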

[5] = read-out: Phosphatase and tensin (PTEN), PTEN (gene 5728); test: LTEA_HepaRG_PTEN: Life Technologies and Expression Analysis (LTEA) Assay for Phosphatase and tensin (PTEN) using HepaRG (AID 2283523)
Outline: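 Differentiated human HepaRG cells, plated 48 h then switched to serum-free induction medium, were exposed in duplicate for 48 h to eight half-log concentrations up to 100 uM in 0.5% DMSO. PTEN mRNA measured by TaqMan qRT-PCR, normalized to ACTB/GAPDH/POLR2A, bidirectional fit versus DMSO.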

[6] = read-out: solute carrier (SLC22A1), SLC22A1 (gene 6580); test: LTEA_HepaRG_SLC22A1: Life Technologies and Expression Analysis (LTEA) Assay for solute carrier (SLC22A1) using HepaRG (AID 2283524)
Outline: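 Human HepaRG cells were plated 48 h, switched to serum-free induction medium, then exposed in duplicate for 48 h to 8-point half-log series from 100 uM in 0.5% DMSO. SLC22A1 mRNA measured by qRT-PCR, normalized to ACTB/GAPDH/POLR2A, fitted bidirectionally versus DMSO.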

[7] = read-out: Pyruvate Dehydrogenase Kinase 4 (PDK4), PDK4 (gene 5166); test: LTEA_HepaRG_PDK4: Life Technologies and Expression Analysis (LTEA) Assay for Pyruvate Dehydrogenase Kinase 4 (PDK4) using HepaRG (AID 2283525)
Outline: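 Differentiated human HepaRG cells, pre-cultured 48 h, were exposed in duplicate for 48 h in serum-free induction medium to eight half-log concentrations up to 100 uM in 0.5% DMSO. PDK4 mRNA was quantified by qRT-PCR, normalized to ACTB, GAPDH and POLR2A, bidirectional fitting versus DMSO.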

[8] = read-out: NAD(P)H dehydrogenase [quinone] 1 (NQO1), NQO1 (gene 1728); test: LTEA_HepaRG_NQO1: Life Technologies and Expression Analysis (LTEA) Assay for NAD(P)H dehydrogenase [quinone] 1 (NQO1) using HepaRG (AID 2283526)
Outline: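 HepaRG, 48 h post-plating → serum-free induction medium → test chemical 48 h (duplicate, 100 uM top, half-log x8, 0.5% DMSO) → RNA isolation → qRT-PCR, ACTB/GAPDH/POLR2A normalization; bidirectional curve fit vs DMSO baseline.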

[9] = read-out: Nuclear factor erythroid 2-related factor 2 (Homo sapiens) (UniProt Q16236); test: LTEA_HepaRG_NFE2L2: Life Technologies and Expression Analysis (LTEA) Assay for Nuclear factor erythroid 2-related factor 2 (NFE2L2) Transcription Factor using HepaRG (AID 2283527)
Outline: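 Differentiated human HepaRG cells in serum-free induction medium were exposed for 48 h to eight concentrations (top 100 uM, half-log dilutions, 0.5% DMSO), in duplicate. NFE2L2 mRNA was quantified by TaqMan qRT-PCR, normalized to ACTB, GAPDH and POLR2A, with bidirectional fitting versus DMSO.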

[10] = read-out: succinate dehydrogenase complex iron sulfur subunit B (SDHB), SDHB (gene 6390); test: LTEA_HepaRG_SDHB: Life Technologies and Expression Analysis (LTEA) Assay for succinate dehydrogenase complex iron sulfur subunit B (SDHB) using HepaRG (AID 2283528)
Outline: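 HepaRG cells (~100,000/well, plated 48 h) exposed in duplicate for 48 h in serum-free induction medium to 8-point half-log series from 100 uM in 0.5% DMSO; mRNA by qRT-PCR normalised to ACTB, GAPDH, POLR2A; bidirectional fit versus DMSO.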

Measured: AC50

Chain of Nuclear factor NF-kappa-B p105 subunit (Homo sapiens) (P19838 whole entry, looked up): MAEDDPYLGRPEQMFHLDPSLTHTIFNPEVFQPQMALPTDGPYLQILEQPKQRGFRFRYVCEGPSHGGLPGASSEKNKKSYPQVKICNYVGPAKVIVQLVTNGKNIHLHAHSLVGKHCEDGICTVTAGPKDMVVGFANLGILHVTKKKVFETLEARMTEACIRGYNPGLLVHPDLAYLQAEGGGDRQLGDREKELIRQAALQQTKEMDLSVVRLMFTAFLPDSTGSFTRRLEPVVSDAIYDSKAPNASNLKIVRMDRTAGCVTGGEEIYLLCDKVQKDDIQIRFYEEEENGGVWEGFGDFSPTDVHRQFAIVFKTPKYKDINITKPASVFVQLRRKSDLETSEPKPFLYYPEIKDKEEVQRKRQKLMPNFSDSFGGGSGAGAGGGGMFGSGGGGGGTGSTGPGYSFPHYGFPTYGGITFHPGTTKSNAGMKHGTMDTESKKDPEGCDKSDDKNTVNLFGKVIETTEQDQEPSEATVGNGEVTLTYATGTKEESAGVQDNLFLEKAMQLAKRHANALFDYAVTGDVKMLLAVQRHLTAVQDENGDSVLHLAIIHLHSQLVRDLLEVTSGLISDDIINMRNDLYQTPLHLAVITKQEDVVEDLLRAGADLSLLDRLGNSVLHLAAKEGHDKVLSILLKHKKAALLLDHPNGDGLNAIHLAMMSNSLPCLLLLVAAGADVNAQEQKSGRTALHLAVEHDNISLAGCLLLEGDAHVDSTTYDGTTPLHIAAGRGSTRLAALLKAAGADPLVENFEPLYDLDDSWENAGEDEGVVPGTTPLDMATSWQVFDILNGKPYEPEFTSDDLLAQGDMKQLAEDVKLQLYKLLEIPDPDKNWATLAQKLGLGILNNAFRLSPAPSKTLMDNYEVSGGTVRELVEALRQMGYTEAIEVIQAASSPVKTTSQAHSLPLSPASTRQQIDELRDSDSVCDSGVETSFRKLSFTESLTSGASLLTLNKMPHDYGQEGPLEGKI
Chain of Nuclear factor erythroid 2-related factor 2 (Homo sapiens) (Q16236 whole entry, looked up): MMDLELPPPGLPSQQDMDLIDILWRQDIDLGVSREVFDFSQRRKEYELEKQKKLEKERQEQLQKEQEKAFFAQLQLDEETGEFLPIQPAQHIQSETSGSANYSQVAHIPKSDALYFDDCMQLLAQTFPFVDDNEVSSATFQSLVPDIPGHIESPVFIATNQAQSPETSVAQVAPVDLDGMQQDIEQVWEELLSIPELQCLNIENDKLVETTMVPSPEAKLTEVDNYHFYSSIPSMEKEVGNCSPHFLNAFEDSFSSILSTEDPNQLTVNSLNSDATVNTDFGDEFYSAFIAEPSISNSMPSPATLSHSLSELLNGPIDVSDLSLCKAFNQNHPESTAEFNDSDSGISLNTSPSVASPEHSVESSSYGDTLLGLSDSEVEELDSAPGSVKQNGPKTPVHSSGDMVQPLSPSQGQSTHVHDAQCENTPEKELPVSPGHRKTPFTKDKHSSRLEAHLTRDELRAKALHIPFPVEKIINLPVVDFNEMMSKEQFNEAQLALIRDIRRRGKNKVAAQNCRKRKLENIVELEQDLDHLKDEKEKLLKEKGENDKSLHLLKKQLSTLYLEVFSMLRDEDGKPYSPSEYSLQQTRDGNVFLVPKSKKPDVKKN

CCCC1COC(Cn2cncn2)(c2ccc(Cl)cc2Cl)O1 (stereo unspecified)
active: [1] 89.4 µM | [2] 15 µM | [6] 40.5 µM | [7] 12.3 µM | [8] 50 µM | [9] 83.6 µM
inactive: [3] | [4] | [5] | [10]

COP(=S)(OC)Oc1nc(Cl)c(Cl)cc1Cl
active: [2] 69 µM
inactive: [1] | [4] | [5] | [6] | [7] | [8] | [9] | [10]

CNC(=O)ON=CC(C)(C)SC
inactive: [1] | [2] | [3] | [4] | [5] | [6] | [7] | [8] | [9] | [10]

OC(c1ccc(Cl)cc1)(c1cncnc1)c1ccccc1Cl (stereo unspecified)
active: [2] 5.86 µM | [4] 66.4 µM | [6] 81.8 µM | [7] 75.9 µM | [9] 44.6 µM
inactive: [1] | [5] | [8] | [10]

CCOc1cc(Oc2ccc(C(F)(F)F)cc2Cl)ccc1[N+](=O)[O-]
inactive: [1] | [3] | [4] | [5] | [7] | [8] | [10]
active: [2] 24.9 µM | [6] 38.6 µM | [9] 21.9 µM

C#CCOS(=O)OC1CCCCC1Oc1ccc(C(C)(C)C)cc1 (stereo unspecified)
inactive: [1] | [3] | [9]
active: [2] 24.2 µM | [4] 29.8 µM | [5] 30.7 µM | [6] 20.7 µM | [7] 50 µM | [8] 22.9 µM | [10] 30.5 µM

CC(C)C1(C)N=C(c2nc3ccccc3cc2C(=O)O)NC1=O (stereo unspecified)
inactive: [1] | [2] | [3] | [4] | [5] | [6] | [7] | [8] | [9] | [10]

O=C(O)c1nc(Cl)ccc1Cl
active: [7] 50 µM
inactive: [1] | [2] | [4] | [5] | [6] | [7] | [8] | [9] | [10]

CS/C(C)=N/OC(=O)N(C)SN(C)C(=O)O/N=C(\C)SC
inactive: [1] | [2] | [3] | [4] | [5] | [6] | [7] | [8] | [9] | [10]

Cc1cc(Cl)ccc1OCC(=O)O
active: [2] 9.94 µM | [7] 35.5 µM
inactive: [1] | [4] | [5] | [6] | [8] | [9] | [10]

CC(Oc1ccc(Cl)cc1Cl)C(=O)O (stereo unspecified)
inactive: [1] | [2] | [3] | [4] | [5] | [6] | [8] | [9] | [10]
active: [7] 50 µM

CC1=C(C(=O)Nc2ccccc2)SCCO1
inactive: [1] | [2] | [4] | [5] | [7] | [8] | [9] | [10]
active: [6] 14.2 µM

COc1cnc(OC)n2nc(NS(=O)(=O)c3c(OCC(F)F)cccc3C(F)(F)F)nc12
inactive: [1] | [2] | [4] | [5] | [6] | [7] | [8] | [9] | [10]

CC1COC(Cn2cncn2)(c2ccc(Oc3ccc(Cl)cc3)cc2Cl)O1 (stereo unspecified)
active: [1] 31.7 µM | [2] 59.1 µM | [4] 80.6 µM | [5] 78.5 µM | [6] 9.15 µM | [9] 19.7 µM | [10] 84.8 µM
inactive: [7] | [8]

COC(=O)c1ccccc1C(=O)OC
inactive: [1] | [2] | [3] | [4] | [5] | [6] | [7] | [8] | [9] | [10]

Fc1ccc(Oc2ccnc3cc(Cl)cc(Cl)c23)cc1
active: [2] 33.5 µM | [6] 97.8 µM | [7] 50 µM
inactive: [1] | [4] | [5] | [8] | [9] | [10]

CCOP(=S)(OCC)SCn1c(=O)oc2cc(Cl)ccc21
inactive: [1] | [2] | [4] | [5] | [6] | [7] | [8] | [9] | [10]

Cc1c(F)c(F)c(COC(=O)C2C(/C=C(\Cl)C(F)(F)F)C2(C)C)c(F)c1F (stereo unspecified)
active: [6] 12.3 µM
inactive: [1] | [2] | [3] | [4] | [5] | [7] | [8] | [9] | [10]

CC(C)(C)c1ccc(CSc2cnn(C(C)(C)C)c(=O)c2Cl)cc1
active: [2] 1.01 µM | [4] 1.84 µM | [6] 2.71 µM | [7] 9.92 µM | [9] 26.7 µM | [10] 1.54 µM
inactive: [1] | [5] | [8]

COc1nc(NC(C)C)nc(NC(C)C)n1
inactive: [1] | [2] | [3] | [4] | [5] | [6] | [7] | [8] | [9] | [10]

N#Cc1nn(-c2c(Cl)cc(C(F)(F)F)cc2Cl)c(N)c1S(=O)C(F)(F)F (stereo unspecified)
inactive: [5] | [10]
active: [1] 50.2 µM | [2] 23.6 µM | [4] 11.5 µM | [6] 19.6 µM | [7] 23.1 µM | [8] 81.6 µM | [9] 83 µM

Oc1ccccc1-c1ccccc1
inactive: [1] | [2] | [4] | [5] | [6] | [7] | [8] | [9] | [10]

CCCCNC(=O)OCC#CI
inactive: [1] | [2] | [4] | [5] | [6] | [7] | [8] | [9] | [10]

CCNc1nc(Cl)nc(NCC)n1
inactive: [1] | [2] | [4] | [5] | [6] | [7] | [8] | [9] | [10]

COC(=O)N(OC)c1ccccc1COc1ccn(-c2ccc(Cl)cc2)n1
inactive: [4] | [10]
active: [1] 26.5 µM | [2] 17 µM | [5] 78.5 µM | [6] 58.7 µM | [7] 11.3 µM | [8] 84.8 µM | [9] 18.3 µM

COC(=O)C=C(C)OP(=O)(OC)OC
inactive: [1] | [2] | [4] | [5] | [6] | [7] | [8] | [9] | [10]

CO/C=C(/C(=O)OC)c1ccccc1Oc1cc(Oc2ccccc2C#N)ncn1
inactive: [4] | [5] | [7] | [8] | [9] | [10]
active: [1] 83.2 µM and 79.1 µM and 78.9 µM | [2] 27.9 µM and 26.6 µM and 17.5 µM | [6] 78 µM and 70.5 µM and 68.7 µM | [7] 18.6 µM | [9] 77.7 µM and 74.5 µM
